This is a sample that favours compounds with a hit; in the whole collection about 5.6% have one here.
ALR H2O2 inh – blocks human ALR sulfhydryl oxidase activity | AID 485317 | P55789 | inhibition, % (concentration not given with the values) | purified ALR, DTT oxidation, H2O2 HRP-luminol luminescence | 290,000 tested, 3.8% active;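 active = mean replicate inhibition above about 79%, with every replicate also reaching it, limit read from the data; inconclusive = only one of the two criteria met; inactive = mean below limit and not every replicate reaching it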
Target sequence (P55789 whole entry, looked up): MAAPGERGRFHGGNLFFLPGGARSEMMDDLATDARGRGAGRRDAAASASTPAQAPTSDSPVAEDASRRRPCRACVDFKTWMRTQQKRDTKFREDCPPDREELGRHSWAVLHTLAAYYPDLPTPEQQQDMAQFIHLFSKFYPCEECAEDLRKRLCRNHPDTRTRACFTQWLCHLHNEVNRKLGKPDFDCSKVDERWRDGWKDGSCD
PHOSPHO1 block – blocks human PHOSPHO1 phosphatase activity; Q8TCT1; recombinant PHOSPHO1, absorbance phosphatase assay; inhibition, % at 13.3 µM; 290,000 tested, 1.1% active; in the data active = inhibition above about 60%
Target sequence (Q8TCT1 whole entry, looked up): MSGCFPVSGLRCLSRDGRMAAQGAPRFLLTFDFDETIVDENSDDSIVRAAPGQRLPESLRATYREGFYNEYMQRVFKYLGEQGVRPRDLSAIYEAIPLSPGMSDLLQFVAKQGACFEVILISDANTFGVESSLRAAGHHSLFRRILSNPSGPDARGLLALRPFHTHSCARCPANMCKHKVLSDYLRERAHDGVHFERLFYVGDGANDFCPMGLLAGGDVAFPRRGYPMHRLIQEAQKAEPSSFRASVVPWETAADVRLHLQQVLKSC
PfGluPho inh – PfG6PD (Plasmodium falciparum) enzyme inhibition; PfGluPho enzyme, NADPH resazurin-diaphorase fluorescence; 350,000 tested, 0.78% active; inhibition, % at 20 µM;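 active = inhibition reaching at least a set limit at 20 µM in the primary screen, cut at about 59% in these data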;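 note: 0% = DMSO wells with substrate and 100% = DMSO wells lacking glucose-6-phosphate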
H9c2 protect – protects H9c2 cardiomyocytes from peroxide injury | 360,000 tested, 0.63% active | H2O2 injury protection, ATPLite, 2 h | protection from H2O2 cell death, % at 20 µM;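 active = compounds giving at least 50% protection of heart cells from peroxide-induced death in the single-dose screen, raw or plate-pattern-corrected value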;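 note: 0% = DMSO wells with peroxide and 100% = DMSO wells without peroxide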
PfM18AAP inh – blocks P. falciparum M18 aspartyl aminopeptidase | AID 1822 | inhibition, % at 7.35 µM | recombinant PfM18AAP, H-Glu-NHMec fluorogenic cleavage | 290,000 tested, 1.2% active;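 active = inhibition above the campaign mean inhibition over all tested compounds plus 3 SD, cut at about 28% in these data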;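 note: 0% = plate median of test compound wells and 100% = 2 mM ZnCl2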
* marks the source's active call; other numbers are inactive results; ? = inconclusive; · = no result given.

SMILES | ALR H2O2 inh | PHOSPHO1 block | PfGluPho inh | H9c2 protect | PfM18AAP inh
COc1ccc(-c2nc(N)n[nH]2)cc1OC | 3 | 10 | 3 | 6 | -13
O=C(N/N=C/c1c(O)ccc2ccccc12)C(=O)N1CCCC1 | · | · | -35 | 52* | ·
CC1(Oc2ccccc2-c2ccn[nH]2)CCN(Cc2ccc(OC(F)(F)F)cc2)C1 (stereo not given) | · | · | · | -19 | ·
CCN(C(=O)c1c(C)noc1C)c1c(N)n(Cc2ccccc2)c(=O)[nH]c1=O | 0 | · | 5 | 0 | ·
O=C(O)c1cccc(N/N=C/c2cc(Br)cc(Br)c2O)c1 | 98* | -4 | -28 | 13 | 10
CCn1nc(NS(=O)(=O)c2ccccc2[N+](=O)[O-])c2cc3cccc(C)c3nc21 | 92* | 32 | -2 | -9 | 6
CN(C)c1ccc(/C=N/NC(=O)c2ccn(C)n2)cc1 | 94* | 34 | 11 | -14 | 4
COc1ccc(OC)c(NC(=O)NCCCCc2ccccc2)c1 | 2 | 21 | -7 | -7 | 3
O=C(Nc1ccc2c(c1)[nH]c(=O)c1ccccc12)C(F)(F)F | · | · | 33 | 64* | ·
CCCC(=O)Nc1c2c(nn1-c1ccc(C)cc1C)CSC2 | 5 | 72* | 7 | 4 | -6
Cc1cccc(NCc2ccc(N(C)C)cc2)n1 | 82* | 4 | 14 | -10 | 1
Cc1ccc(Nc2c(-c3ccccc3)nc3cnccn23)cc1 | 98* | 32 | 3 | 0 | 8
CC(C)(C)CC(=O)NC(=S)N1CCCCCC1 | 10 | 69* | -8 | 1 | -2
CCN(CC)Cc1ccc(NC(=O)c2sc3cc(Cl)ccc3c2Cl)cc1 | · | 60* | 4 | -4 | 1
Fc1ccc(CSc2nnc(-c3cnccn3)n2Cc2ccco2)cc1 | 87* | 14 | 13 | 6 | -16
COC(=O)c1ccc(C(=O)OC)c(NC(=O)CSCC(=O)O)c1 | 2 | 24 | -18 | 13 | 4
CCN(CC)c1ccc(/C=N/NC(=O)C(O)c2ccccc2)cc1 (stereo not given) | 100* | 21 | 7 | 3 | 5
COC(=O)c1ccc(COc2ccc(/C=C(\C#N)c3nc4ccccc4[nH]3)cc2OC)o1 | -4 | -18 | -2 | 70* | 1
COc1ccc(-n2nc(C(=O)NCC(=O)Nc3cccc(Cl)c3)c3ccccc3c2=O)cc1 | 3 | 36 | -10 | 10 | 0
COc1cccc2cc(C(=O)NCCc3ccccc3)oc12 | -7 | 25 | 24 | 3 | -3
CC(C)(C)c1ccc(/C=N/Nc2cccc(C(=O)O)c2)cc1 | 9 | 2 | -2 | -7 | 30*
COc1ccc(-c2nc(CCl)cs2)cc1OC | 99* | 26 | 5 | 5 | 4
N#CCC(=O)Nc1ccc(C(=O)Nc2cccnc2)cc1 | 100* | 33 | -9 | 6 | -10
O=C(CCc1ccc(Oc2cc([N+](=O)[O-])cc([N+](=O)[O-])c2)cc1)N1CCCCC1 | -18 | 36 | -14 | -10 | -6
Cc1cccc(OCc2nnc(SCC(=O)Nc3ncc(C)s3)o2)c1 | 0 | 20 | -19 | -1 | 31*
SMILES | ALR H2O2 inh | PHOSPHO1 block | PfGluPho inh | H9c2 protect | PfM18AAP inh
CCc1ccc(CN(C)C(=O)c2cc(COc3cc(C)c(Cl)c(C)c3)on2)nc1 | 1 | 42 | 24 | -10 | -1
CCOc1ccc(NC(=S)N=Nc2c(O)[nH]c3ccccc23)cc1 | -6 | 0 | 6 | 40 | 3
Cc1ccc(OCCCN(C)C)c(Br)c1 | -18 | 42 | 7 | -10 | 19
CCN(CC)C(=O)C1=C(C)N(Cc2ccc(F)cc2)C(=O)C(CC(=O)NCCN2CCOCC2)C1 (stereo not given) | · | · | -11 | -4 | ·
C=CCNc1nc(N)c(C(=C(C#N)C#N)c2ccc(Br)cc2)s1 | · | -24 | 14 | 56* | -4
COc1ccc(C(=O)N/N=C\c2coc3ccccc3c2=O)cc1 | · | 39 | -8 | 2 | 20
NS(=O)(=O)c1ccc(NC(=O)COc2ccc(S(=O)(=O)N3CCCC3)cc2)cc1 | · | 39 | 6 | -2 | 5
O=C(O)CCc1ccc(-c2cccs2)n1Cc1ccco1 | 99* | -50 | -8 | -2 | -16
O=C(Nc1cc(Cl)cc(Cl)c1)c1ccno1 | · | 29 | 1 | -6 | 1
COc1ccc(OC)c(S(=O)(=O)Nc2cccc(O)c2)c1 | 18 | · | 5 | 2 | ·
Cc1ccc(-n2[nH]c(=O)c3cccnc32)cc1 | 97* | 40 | -3 | 2 | 3
Cc1cccc(OCc2nnc(SCC(=O)Nc3ccc(C)c(C)c3)o2)c1 | -7 | -32 | 2 | -11 | 1
COc1ccccc1Nc1n[nH]c(=S)s1 | · | 52 | 51 | -11 | 18
CCC(CC)c1nnc(NC(=O)c2cc(C(=O)OC)cc([N+](=O)[O-])c2)s1 | 1 | 8 | 24 | -6 | 30*
Cc1ccccc1NC(=S)NC(=O)COc1ccccc1C | 9 | 18 | 22 | 0 | -17
O=S1(=O)CC(N2CCC(Cc3ccccc3)CC2)CN1C1CCCC1 (stereo not given) | · | · | · | -3 | ·
O=C(Cc1ccccc1)NNc1ccc2ccccc2c1 | 9 | -53 | 8 | -14 | 10
COc1cccc(C(=O)Nn2cnnc2)c1 | 1 | -17 | -11 | 2 | 30*
CCc1nnc(NC(=O)CSc2nnc(COc3ccccc3C)o2)s1 | -8 | 97* | -25 | 4 | 27
Cc1ccc(-c2nn(-c3ccccc3)c3[nH]c(=O)c(CNCc4ccccc4)cc23)cc1 | · | -8 | -5 | 52* | -4
Cc1ccccc1OCC(=O)N(Cc1cccs1)C1CCS(=O)(=O)C1 (stereo not given) | 97* | -7 | -9 | 0 | 6
C=CCn1c(SCC(=O)Nc2ccc(C(=O)OC(C)C)cc2)nnc1-c1cccs1 | -5 | -31 | 14 | -12 | -1
O=C(NC(=S)Nc1ccccc1)c1csnn1 | 14 | 51 | -1 | 2 | 0
COc1cccc(-c2nnc(NC(=O)c3ccc(Cl)s3)o2)c1 | 3 | -14 | 22 | 58* | -7
CN1CCCCC1(C)C(=O)NCc1ccc(F)cc1 (stereo not given) | · | · | · | 4 | ·
O=C(CSc1ccc2nnc(-c3cccc(F)c3)n2n1)N1CCCc2ccccc21 | · | -21 | 5 | 31 | -1
Cc1cccc2c1cnn2C(=O)CCC(=O)NCc1ccc(F)cc1 | -6 | 33 | 5 | 12 | 2
O=C(Cc1c(F)cccc1Cl)Nc1cccc(S(=O)(=O)NC2=NCCCCC2)c1 | · | · | 6 | -4 | ·

Compound activity deposited in PubChem BioAssay by several laboratories.
